Assay results taken from PubChem BioAssay (NCATS).
Where “and” joins values, the source holds several entries; their conditions need not be identical. Equal values may be shown once. Records with an inconclusive call do not appear. A structure can be active in one record and inactive in another. Calls of active or inactive are those of the source. Unless noted, calls follow the shape of the dose curve; as a rule, active = well fitted curve in the direction sought with a large enough effect; inconclusive = small, poorly fitted or top-dose-only effect, or another doubt; inactive = no such curve, though single readings can be large; an effect the other way counts as inactive or inconclusive.

Assays:
CASKI = assay: Primary qHTS to identify gynecologic anti-cancer compounds using libraries of approved drugs and bioactive compounds (AID 1345084); conditions: Gynecologic cancer cell panel viability, ATPlite luminescence, 48 h; series mostly up to 57.5 µM; also: nearly all actives have a fitted effect of over 55% in size; also: potency is read from the fitted curve at half-maximal effect
Outline: (§1)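 Five-concentration response, 48 h; readout is ATP-driven luciferase luminescence.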

Es-2 = assay: as above; conditions: Gynecologic cancer cell panel viability, ATPlite luminescence, 48 h; series mostly up to 57.5 µM
Outline: as §1

HeLa = assay: as above; conditions: Gynecologic cancer cell panel viability, ATPlite luminescence, 48 h; series mostly up to 57.5 µM
Outline: as §1

Hek293T = assay: as above; conditions: Gynecologic cancer cell panel viability, ATPlite luminescence, 48 h, control line for the selectivity index; series mostly up to 57.5 µM
Outline: as §1

JEG-3 = assay: as above; conditions: Gynecologic cancer cell panel viability, ATPlite luminescence, 48 h; series mostly up to 57.5 µM
Outline: as §1

OV90 = assay: as above; conditions: Gynecologic cancer cell panel viability, ATPlite luminescence, 48 h; series mostly up to 57.5 µM
Outline: as §1

PA-1 = assay: as above; conditions: Gynecologic cancer cell panel viability, ATPlite luminescence, 48 h; series mostly up to 57.5 µM
Outline: as §1

SKOV3 = assay: as above; conditions: Gynecologic cancer cell panel viability, ATPlite luminescence, 48 h; series mostly up to 57.5 µM
Outline: as §1

Tov-21-G = assay: as above; conditions: Gynecologic cancer cell panel viability, ATPlite luminescence, 48 h; series mostly up to 57.5 µM
Outline: as §1

Tov112D = assay: as above; conditions: Gynecologic cancer cell panel viability, ATPlite luminescence, 48 h; series mostly up to 57.5 µM
Outline: as §1

[1] = Drug repurposing screens with cells derived from glioblastoma tumor samples (AID 1345199); conditions: GBM patient neurospheres viability, ATP luminescence, 48 h; for Potency: tumour line A; also: potency is read from the fitted curve at half-maximal effect; as to activity, negative = cell killing: % is scaled to controls: 0 for no effect and ±100 for the full control effect; as to all read-outs here: nearly all actives have a fitted effect of over 40% in size
Outline: (§2)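 Four patient lines of CD133+ GBM neurospheres were screened at several concentrations; hits were retested in those lines plus three slower-growing GBM lines, using 48-hour treatment and ATP-based viability.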

astro = assay: as above; conditions: viability, ATP luminescence, 48 h; series mostly up to 45.9 µM
Outline: as §2

[2] = molecular target: Nuclear receptor subfamily 1 group I member 2 (Rattus norvegicus) (UniProt Q9R1A7); assay: qHTS assay for small molecule activators of the rat pregnane X receptor (rPXR) signaling pathway (AID 651751; call rule not given here; also: 0% is about no effect); conditions: rPXR reporter cells, luciferase (One-Glo), 24 h
[3] = qHTS assay for small molecule activators of the human pregnane X receptor (PXR) signaling pathway (AID 720659; call rule not given here; also: 0% is about no effect)
[4] = at 45.9 µM (top of the series), tumour line B
[5] = at 45.9 µM (top of the series), tumour line D
[6] = at 46.1 µM (top of the series), tumour line C

Chain of Nuclear receptor subfamily 1 group I member 2 (Rattus norvegicus) (Q9R1A7 whole entry, looked up): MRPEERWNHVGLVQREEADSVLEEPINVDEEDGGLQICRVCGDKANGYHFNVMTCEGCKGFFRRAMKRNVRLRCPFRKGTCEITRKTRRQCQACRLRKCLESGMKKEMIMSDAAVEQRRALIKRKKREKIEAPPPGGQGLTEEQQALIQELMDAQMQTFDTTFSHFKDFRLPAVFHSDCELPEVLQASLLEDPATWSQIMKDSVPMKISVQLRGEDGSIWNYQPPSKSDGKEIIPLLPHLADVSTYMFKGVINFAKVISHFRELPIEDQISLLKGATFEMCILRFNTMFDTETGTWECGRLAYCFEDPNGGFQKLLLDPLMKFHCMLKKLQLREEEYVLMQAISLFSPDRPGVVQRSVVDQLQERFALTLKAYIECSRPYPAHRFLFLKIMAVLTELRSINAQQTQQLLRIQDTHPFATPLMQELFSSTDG

CC(C)(C)C(=O)NCCCC(=O)O
inactive: Potency (CASKI) | Potency (Es-2) | Potency (HeLa) | Potency (Hek293T) | Potency (JEG-3) | Potency (OV90) | Potency (PA-1) | Potency (SKOV3) | Potency (Tov-21-G) | Potency (Tov112D) | activity, negative = cell killing [1, 4] -17.2% | activity, negative = cell killing [1, 5] -2.84% | activity, negative = cell killing [1, 6] -20.2% | Potency (astro)

NCCNCCNCCN
inactive: Potency (CASKI) | Potency (Es-2) | Potency (HeLa) | Potency (Hek293T) | Potency (JEG-3) | Potency (OV90) | Potency (PA-1) | Potency (SKOV3) | Potency (Tov-21-G) | Potency (Tov112D) | activity, negative = cell killing [1, 4] -6% | activity, negative = cell killing [1, 5] -28.2% | activity, negative = cell killing [1, 6] -8.15% | Potency (astro) | max response [2] 9.63% | outcome [3]

c1ccc(CN(CC2=NCCN2)c2ccccc2)cc1
inactive: Potency (CASKI) | Potency (Es-2) | Potency (HeLa) | Potency (Hek293T) | Potency (JEG-3) | Potency (OV90) | Potency (PA-1) | Potency (SKOV3) | Potency (Tov-21-G) | Potency (Tov112D) | activity, negative = cell killing [1, 4] -15.8% | activity, negative = cell killing [1, 5] -19.1% | activity, negative = cell killing [1, 6] -20.7% | Potency (astro)

CC1=C(CC(=O)O)c2cc(F)ccc2/C1=C\c1ccc(S(C)=O)cc1 (centres undefined)
inactive: Potency (CASKI) | Potency (Es-2) | Potency (HeLa) | Potency (Hek293T) | Potency (JEG-3) | Potency (OV90) | Potency (PA-1) | Potency (SKOV3) | Potency (Tov-21-G) | Potency (Tov112D) | activity, negative = cell killing [1, 4] -9.8% | activity, negative = cell killing [1, 5] -10.1% | activity, negative = cell killing [1, 6] -18.8% | Potency (astro)

CCCCCCCCCCCCOS(=O)(=O)O
inactive: Potency (CASKI) | Potency (Es-2) | Potency (HeLa) | Potency (Hek293T) | Potency (JEG-3) | Potency (OV90) | Potency (PA-1) | Potency (SKOV3) | Potency (Tov-21-G) | Potency (Tov112D) | activity, negative = cell killing [1, 4] -29.7% | activity, negative = cell killing [1, 5] 0.019% | activity, negative = cell killing [1, 6] -0.178% | Potency (astro) | max response [2] 1.76% [middle of 4 runs] | outcome [3]

Nc1nc2c(ncn2CCC(CO)CO)c(=O)[nH]1
inactive: Potency (CASKI) | Potency (Es-2) | Potency (HeLa) | Potency (Hek293T) | Potency (JEG-3) | Potency (OV90) | Potency (PA-1) | Potency (SKOV3) | Potency (Tov-21-G) | Potency (Tov112D) | activity, negative = cell killing [1, 4] -8.7% | activity, negative = cell killing [1, 5] 3.63% | activity, negative = cell killing [1, 6] -21.6% | Potency (astro)

CC(C)C(=O)c1c(C(C)C)nn2ccccc12
inactive: Potency (CASKI) | Potency (Es-2) | Potency (HeLa) | Potency (Hek293T) | Potency (JEG-3) | Potency (OV90) | Potency (PA-1) | Potency (SKOV3) | Potency (Tov-21-G) | Potency (Tov112D) | activity, negative = cell killing [1, 4] -5.19% | activity, negative = cell killing [1, 6] -20.7% | Potency (astro)
active: Potency [1] 8.91 µM

C[C@]12CC[C@@H]3c4ccc(O)cc4CC[C@H]3[C@@H]1CCC2=O
active: Potency (HeLa) 28.2 µM
inactive: Potency (CASKI) | Potency (Es-2) | Potency (Hek293T) | Potency (JEG-3) | Potency (OV90) | Potency (PA-1) | Potency (SKOV3) | Potency (Tov-21-G) | Potency (Tov112D) | activity, negative = cell killing [1, 4] -16.5% | activity, negative = cell killing [1, 5] -20.7% | activity, negative = cell killing [1, 6] -9.33% | Potency (astro) | max response [2] 1.32%

CCN(CC)CCNC(C(=O)OCCC(C)C)c1ccccc1 (centres undefined)
inactive: Potency (CASKI) | Potency (Es-2) | Potency (HeLa) | Potency (Hek293T) | Potency (JEG-3) | Potency (OV90) | Potency (PA-1) | Potency (SKOV3) | Potency (Tov-21-G) | Potency (Tov112D) | activity, negative = cell killing [1, 4] -12.5% | activity, negative = cell killing [1, 6] 6.2% | Potency (astro)
active: Potency [1] 25.1 µM

CC[C@@]1(c2ccccc2)NC(=O)N(C)C1=O
inactive: Potency (CASKI) | Potency (Es-2) | Potency (HeLa) | Potency (Hek293T) | Potency (JEG-3) | Potency (OV90) | Potency (PA-1) | Potency (SKOV3) | Potency (Tov-21-G) | Potency (Tov112D) | activity, negative = cell killing [1, 4] -13.7% | activity, negative = cell killing [1, 5] -9.17% | activity, negative = cell killing [1, 6] 9.18% | Potency (astro)

CC(C)(O)c1ccccc1CC[C@@H](SCC1(CC(=O)O)CC1)c1cccc(/C=C/c2ccc3ccc(Cl)cc3n2)c1
inactive and 35.5 µM (active): Potency (SKOV3)
active: Potency (astro) 20 µM
inactive: Potency (CASKI) | Potency (Es-2) | Potency (HeLa) | Potency (Hek293T) | Potency (JEG-3) | Potency (OV90) | Potency (PA-1) | Potency (Tov-21-G) | Potency (Tov112D) | activity, negative = cell killing [1, 4] -2.34% | activity, negative = cell killing [1, 5] -14.4% | activity, negative = cell killing [1, 6] -19.5%
